This is part of a sample that, as a whole, favours compounds with a hit. Of some 83,000 tested, about 20% had one in any assay.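 The test compound was applied at a single concentration to cells in 96-well plates for 48 hours, and percent growth was recorded.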 Unmarked numbers belong to inactive results. The source made the active and inactive calls. Rule for the calls: active = growth percent below 10; inactive = the rest.
System: HL-60(TB) leukemia
Assay: NCI-60 one-dose screen, 48 h (100 = growth as untreated, 0 = no growth, -100 = all killed)
Conditions: 10 µM unless noted

SMILES	growth
Oc1ccc2c(c1)CCc1ccccc1-2	103%
CNC(=O)NN	64%
CCN1CCC(CCOC)(CN2c3ccccc3Sc3ccc(Cl)cc32)C1 (stereo not given)	58.5%
CCn1c(SCC(=O)N/N=C(\C)c2ccc(Cl)cc2)nc2c1c(=O)n(C)c(=O)n2C	101%
Cc1ccc(S(=O)(=O)Nc2c(Br)cc(Br)cc2C(N)=O)cc1	83%
N=c1sc2ccccc2n1CC(=O)O	114%
C=C1C(=O)O[C@H]2[C@H]1CC/C(COC(=O)NCCCCCCCCNC(=O)OC/C1=C/CC[C@@]3(C)O[C@H]3[C@H]3OC(=O)C(=C)[C@@H]3CC1)=C\CC[C@@]1(C)O[C@@H]21	-50.2% (active)
NNc1ncccn1	103%
c1ccc(CN2COc3c(ccc4c3OCN(Cc3ccccc3)C4)C2)cc1	-19% (active)
CN(CSc1ccc(Cl)cc1)c1ccc(CSc2ccc(Cl)cc2)cc1	-16.2% (active)
COc1ccc2nccc(/C=C/c3ccnc4ccc(OC)cc34)c2c1	63.5%
CCCCCCCCCCCCCC/C=C\C(CC(=O)O)C(=O)O (stereo not given)	72.4%
COc1ccc2nc(NC(=O)c3cccnc3Nc3cc(OC)c(OC)c(OC)c3)sc2c1	51.8%
CC1(CO)CCCC1NCCNC1CCCC1(C)CO (stereo not given)	95.2%
O=Cc1nc2ccccc2[nH]1	98%
Cc1ccc(-c2nc(N3CCNCC3)c3oc(-c4ccc(C)cc4)nc3n2)cc1	-69.3% (active)
O=C1c2ccccc2C(=O)c2cc(Cn3cc[n+](Cc4ccc5ccccc5c4)c3)ccc21	43%
COc1cc(/C=N/OC(=O)Nc2ccccc2)cc(OC)c1OC	99.2%
C#C[C@]1(O)CC[C@H]2[C@@H]3CC=C4c5sc(-c6ccccc6)nc5CC[C@]4(C)[C@H]3CC[C@@]21C	74.2%
c1ccc2cc(-c3n(Cc4ccc5ccccc5n4)c4ccccc4[n+]3Cc3ccc4ccccc4n3)ccc2c1	-55.1% (active)

SMILES	growth
O=C1/C(=C/c2ccc([N+](=O)[O-])s2)Oc2cc(Cl)ccc21	-11.7% (active)
CN1CC=C(c2cc(NC(=O)Nc3ccc(Oc4ccnc(NC(=O)C5CC5)c4)c(F)c3)cc(C(F)(F)F)c2)CC1	-18.3% (active)
Cc1cc(C)nc(SC2=C(Nc3ccc(O)cc3)C(=O)N(Cc3ccccc3)C2=O)n1	60.6% [40 µM]
CCN1CCN(CC(=O)Nc2ccc(-c3cn4c(n3)sc3cc(Oc5ccnc(C(=O)NC)c5)ccc34)cc2)CC1	-35.4% (active)
CC(=O)N1N=C(c2ccc(Cl)cc2)CC1c1c(C)nn(-c2ccccc2)c1N(C)Cc1ccccc1 (stereo not given)	82.4%
CCOC(=O)C1(CC(C)C)CCOC1=O (stereo not given)	96.9%
Nc1ncc(C#Cc2cncc(NC(=O)c3cccc(C(F)(F)F)c3)c2)c2cccnc12	33.2%
COCCCC/C(=N\OCCN)c1ccc(C(F)(F)F)cc1	122%
CCCCC(C#N)C(N)=O (stereo not given)	93.8%
COc1c(-c2cc(-c3ccc(C)o3)[nH]c(=O)n2)c(O)cc2occc12	38.2%
CC1=C/C(=C(\c2cc(C)c(O)c(C(=O)O)c2)c2c(Cl)cccc2Cl)C=C(C(=O)O)C1=O	106%
CN(C)c1ccc2cc(-c3cc4c(oc3=O)-c3ccccc3OC4O)c(=O)oc2c1 (stereo not given)	-66.5% (active)
O=C(/C=C/c1ccc(O)c(O)c1)N1CCN(c2ccc(Cl)cc2)CC1	12.9%
C=CCn1c(SCC(=O)Nc2ccc(C(=O)/C=C/c3cc(OC)c(OC)c(OC)c3)cc2)nnc1-c1cc(OC)c(OC)c(OC)c1	16.5%
Cc1nc2sccn2c1-c1csc(Nc2ccccc2Cl)n1	19.2%
Cc1nc2sc(C(=O)Nc3cccc(Br)c3C)c(N)c2cc1C(O)c1ccccc1 (stereo not given)	-46.6% (active)
Clc1cc(Cl)c(OCC#CI)cc1Cl	47.6%
CCN1C(=O)N(CC)C2C1NN=C1SCC(=O)N12 (stereo not given)	99.1%
N[C@H](CS)C(=O)O	109%
CC(C)CC1NC(C)(C)CO1 (stereo not given)	133%

From PubChem BioAssay (NCI)
